LmPK inh – inhibitors of Leishmania mexicana pyruvate kinase; Q27686; purified LmPK, Kinase-Glo ATP luminescence, 1 h; Potency, µM (top dose mostly 57.5 µM), usual class: inhibitors; 290,000 compounds, 0.37% hits
Target sequence (Q27686 whole entry, looked up): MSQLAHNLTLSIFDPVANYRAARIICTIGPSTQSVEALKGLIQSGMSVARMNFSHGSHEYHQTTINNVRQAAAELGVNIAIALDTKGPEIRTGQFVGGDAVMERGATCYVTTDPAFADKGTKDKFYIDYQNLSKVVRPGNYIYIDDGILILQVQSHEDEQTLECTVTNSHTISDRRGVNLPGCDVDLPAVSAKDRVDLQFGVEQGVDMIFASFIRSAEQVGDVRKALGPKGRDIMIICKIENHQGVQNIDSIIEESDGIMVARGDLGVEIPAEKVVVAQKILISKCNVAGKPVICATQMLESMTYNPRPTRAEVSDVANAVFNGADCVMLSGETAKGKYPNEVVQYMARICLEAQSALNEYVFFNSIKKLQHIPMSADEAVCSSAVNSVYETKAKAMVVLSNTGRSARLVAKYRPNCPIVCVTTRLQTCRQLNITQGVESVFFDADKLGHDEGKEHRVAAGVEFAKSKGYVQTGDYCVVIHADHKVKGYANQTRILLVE
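In 50 mM imidazole pH 7.2 with 7 mM MgCl2, LmPK (0.1 nM) turned over PEP (0.5 mM) and ADP (0.1 mM) for 1 h at room temperature. Luciferase read-out of ATP.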
TbPYK inhibitor – T. brucei pyruvate kinase inhibition; AID 624173; TbPYK enzyme, Kinase-Glo Plus ATP luminescence, 45 min; Q57TT1; Potency, µM (titrated, usually from 76.8 µM), most hits filed as inhibitors; 410,000 compounds, 0.12% hits; note: nearly all actives have a fitted effect of over 50% in size
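Screened from lowest to highest concentration, compounds were pinned into TbPYK/substrate mixtures, and ADP (130 uM final) was added. Plates sat at room temperature for 45 min prior to Kinase-Glo Plus detection by luminescence.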
VACV Venus inh – inhibitors of vaccinia virus (Venus reporter); AID 720580; Vaccinia virus Venus reporter expression, fluorescence; Potency, µM (highest dose often 36.5 µM), hits mostly inhibitors; 330,000 compounds, 0.46% hits; calls by dose curve; tested in A549 cells; note: nearly all actives have a fitted effect of over 30% in size
Vaccinia mCherry – inhibitors of vaccinia virus infection (mCherry reporter signal); Vaccinia virus mCherry reporter infection, fluorescence; Potency, µM (top dose mostly 36.5 µM), most hits filed as inhibitors; 310,000 compounds, 0.63% hits; AID 720579; calls by dose curve; tested in A549 cells; note: nearly all actives have a fitted effect of over 35% in size
HCMV inh – blocks human cytomegalovirus replication; HFF cells, HCMV-luciferase reporter, 72 h; stronger effect = lower value; 410,000 compounds, 4.5% hits; AID 1259415; activity change, negative = inhibition, % at 57.5 µM; in the data active = activity change below about -60%; inconclusive = no clear call, values can overlap the other calls; inactive = above about -39%
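HFF cells seeded 16 h at 37C, treated with compounds, infected with luciferase-reporter HCMV at MOI 1 PFU/cell; luciferase read at 72 h post infection, normalized to buffer-only and Salinomycin controls.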
A number is an active result; 0 = inactive; ? = inconclusive; - = not tested or not shown; + = active, no number; ! = not confirmed by another sample; [ ] = another dose, or the depositor's remark. Most compounds without a hit are left out; they make up all but 5% or so of the library. Unless noted, calls come from the whole dose curve; as a rule, active = well fitted curve in the direction sought with a large enough effect; inconclusive = small, poorly fitted or top-dose-only effect, or another doubt; inactive = no such curve, though single readings can be large; an effect the other way counts as inactive or inconclusive.

SMILES | LmPK inh | TbPYK inhibitor | VACV Venus inh | Vaccinia mCherry | HCMV inh
O=S(=O)(c1ccc2ccccc2c1)N1CCOCC1 | 0 | 0 | 0 | 0 | 0
O=C1/C(=C\c2ccccc2)CN(C(=O)CCN2CCCCC2)C/C1=C/c1ccccc1 | - | 0 | 11µM | 13µM | -100
CC(C)c1ccc(NC(=S)Nc2cccc3ccccc23)cc1 | 0 | 0 | 0 | ? | 0
Cc1cc(C)c(NC(=S)N2CCC(N(C)CC3CCCO3)CC2)c(C)c1 (stereo unspecified) | 0 | 0 | - | - | -72.4
CCCCNC(=O)CCc1c(C)nc2nc(-c3cc(OC)cc(OC)c3)nn2c1C | 0 | 0 | - | - | -95
CC1(C(=O)Nc2cccc(NS(C)(=O)=O)c2)CCN1Cc1ccccc1OC(F)F (stereo unspecified) | - | 0 | 0 | 0 | ?
COc1cc2nc(N3CCCN(C)CC3)nc(NC3CCCCC3)c2cc1OC | - | - | ? | 0 | -
COc1ccc2c(c1)c(=O)c(C(=O)c1ccccc1)cn2CC(=O)Nc1ccc2c(c1)OCO2 | - | 0 | 0 | 0 | -103
CCN(CCCNC(=O)c1cc2cc3ccc(OC)cc3nc2s1)c1cccc(C)c1 | - | 0 | 0 | 0 | -68
CCO[C@@H]1OC(C(=O)NCc2nc3ccccc3[nH]2)=C[C@H](C2CC2)[C@H]1CCCO | 0 | 0 | 0 | 0 | 0
CC(=O)Nc1ccc(NC(=O)CSc2ncnn2-c2ccccc2)cc1 | 0 | 0 | 0 | 0 | 0
O=C(NCc1ccco1)Nc1cccc2ccccc12 | - | 0 | 0 | 0 | 0
CCN(CC)CCN(Cc1cc2ccc(C)c(C)c2[nH]c1=O)C(=S)NCc1ccco1 | 0 | 0 | 0 | 0 | -77
COc1cnc(-c2ccccc2)[nH]c1=O | 0 | 0 | 0 | 0 | 0
CC1(c2ccccc2)CC(C)(C)N2C(=O)C3(C(C#N)=C(N)Oc4cc(O)ccc43)c3cccc1c32 (stereo unspecified) | 0 | 0 | ? | ? | 0
CN(C)S(=O)(=O)N1CCC(Oc2cccc(C(=O)NC3CCCCCC3)c2)CC1 | 0 | 0 | 0 | ? | -90
COc1cccc(Nc2ccc3cc(S(=O)(=O)N4CCC(C)CC4)ccc3n2)c1 | - | 0 | ? | ? | -87
CCCOc1ccc(C(=O)NNC(=S)NC(=O)c2ccco2)cc1 | 0 | 0 | ? | 11µM | 0
O=C(NC1(C(F)(F)F)NC(=O)N(CCc2ccccc2)C1=O)c1ccccc1F (stereo unspecified) | - | 0 | 0 | 0 | 0
Nc1ccc(C2(c3ccc(N)cc3)C(=O)Nc3ccccc32)cc1 | 0 | 0 | 0 | 0 | -62
CCn1c2ccccc2c2cc(NC(=O)CSc3nnc(C4CC4)n3Cc3ccco3)ccc21 | 0 | 0 | ? | ? | 0
COc1ccc(N=Cc2cccc(C)c2O)cc1Cl | 0 | 0 | 0 | 0 | 0
CCOc1ccc2oc(=O)cc(CN3CCN(C(=O)c4ccc(Cl)cc4)CC3)c2c1 | - | 0 | 0 | 0 | -66.5
CCC(=O)NC(c1ccco1)c1cc(Br)c2cccnc2c1O (stereo unspecified) | - | 0 | - | - | ?
COc1ccc(-c2cn[nH]c2-c2ccc(OCc3ccc([N+](=O)[O-])cc3)cc2O)cc1 | 0 | 0 | 0 | 0 | -93.0
SMILES | LmPK inh | TbPYK inhibitor | VACV Venus inh | Vaccinia mCherry | HCMV inh
COc1ccc(C2=NOC(C(=O)NCc3ccc(F)cc3)C2)cc1OC (stereo unspecified) | 0 | 0 | ? | 0 | ?
Cc1cc(=O)oc2cc(OCC(=O)N3c4ccccc4CC3C)ccc12 (stereo unspecified) | 0 | 0 | ? | ? | 0
Cc1ccc(S(=O)(=O)N2CCN(C(=O)c3c(C)nn(-c4ccccc4)c3Cl)CC2)cc1 | 0 | 0 | 0 | 0 | -75
COc1ccc(-c2cc(C(F)(F)F)nc(S(C)(=O)=O)n2)cc1 | 0 | 0 | ? | ? | -105
Cn1cc(/C=C2\SC(=S)N(N3CCOCC3)C2=O)c2ccccc21 | 0 | 0 | 0 | 0 | 0
CC(C)(C)OC(=O)NCCCCCNC(=O)c1nc[nH]c1C(=O)N1CCc2ccccc2C1 | - | 0 | 0 | 0 | 0
COC(=O)CSc1nnc(-c2cccc(O)c2)o1 | - | 0 | 0 | 0 | -64.7
O=C(c1ccc(Cn2c(=S)[nH]c3ccc(N4CCOCC4)cc3c2=O)cc1)N1CCN(c2ccc(F)cc2)CC1 | 0 | 0 | 0 | 0 | 0
CC(C)(C)OC(=O)N(CCc1ccccc1)Cc1ccccc1OCc1ccc(NC(=O)C2CCC2)cc1 | - | 0 | 0 | ? | ?
Cc1ccc(C2=NN(C(=O)CCl)C(c3cccs3)C2)o1 (stereo unspecified) | 0 | 0 | 0 | 0 | -100
